# Bioassay records deposited in PubChem BioAssay by University of Kansas High Throughput Screening Laboratory.
# mHTT-CaM PPI inh: mutant huntingtin-calmodulin interaction inhibitors – biochemical, AlphaScreen, primary screen; P42858; AlphaScreen His-mHTT/GST-CaM binding, luminescence; inhibition, % at 15 µM; 190,000 compounds, 3.6% hits;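 note: 0% = both proteins with DMSO and 100% = one protein alone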
# Pf apPOL block: Pf-apPOL inhibitors, biochemical, fluorescence | Plasmodium falciparum apicoplast DNA polymerase (apPOL) | Recombinant Pf-apPOL, molecular beacon fluorescence, 1.5 h | inhibition, % at 10 µM | 210,000 compounds, 0.25% hits | AID 1794808, 2022
# An asterisk follows results filed as active; . = no result given. Rows were chosen to be rich in hits. Some 3.5% of all compounds tested hit in one or more screens of this group. Cut-off read from the data, not from the text of the source: active = inhibition above about 50%; inactive = the rest.
SMILES,mHTT-CaM PPI inh,Pf apPOL block
CCCN1CCN(CCCNC(=O)C2CCN(c3nccc(C)n3)CC2)CC1,-2.6,4.5
COc1cccc(CNC(=O)C(C)C2CCN(S(=O)(=O)c3c(C)noc3C)CC2)c1 (stereo unspecified),-3.1,3.0
NC(=NNC(=S)Nc1ccccc1C(F)(F)F)c1ccccn1,.,-329.7
Cc1noc(NS(=O)(=O)c2ccc(NC(=O)c3ccc(Cl)c(Cl)c3)cc2)c1C,7.0,-4.4
CC(C)N1CCN(C(=O)c2cnc(-c3ccccc3)nc2-c2ccncc2)CC1,41.6,-8.0
O=C(c1ccccc1)c1cc(Cl)cc2c1NC(C(=O)O)C1CC=CC21 (stereo unspecified),5.7,-1.1
Cc1ccccc1OCC(=O)N1CCN(C2=CC3=NCC(C)N3C=N2)CC1 (stereo unspecified),99.5*,0.8
CCCCNC(=O)c1cnn2c(C)c(Cc3ccc(F)cc3)c(C)nc12,48.0,-3.9
N#C/C(=C\c1ccc(-c2ccccc2[N+](=O)[O-])o1)c1nn(CCO)c(N)c1C#N,72.4*,-5.9
Cc1cc(C)c(S(=O)(=O)NCC(CCC(=O)O)C(F)(F)F)c(C)c1 (stereo unspecified),2.0,-6.8
Cc1nc2c(C(=O)NCCc3ccccc3)cnn2c(C)c1Cc1ccc(Cl)cc1,-7.0,-4.6
COc1cc(O)c(C(CCN2CCN(c3ccccc3)CC2)c2ccc3c(c2)OCO3)c(OC)c1 (stereo unspecified),82.2*,-2.2
CC1(C(=O)O)CCC(C(=O)NCCc2ccccc2)C1(C)C (stereo unspecified),-5.6,-8.5
CCNC(=O)N1CCCC(c2cccc(C(=O)NCC(C)C)c2)C1 (stereo unspecified),-6.2,-5.7
O=C(NC1CCCCC1)c1nn2c(c1Cl)NC(c1cccs1)CC2C(F)(F)F (stereo unspecified),17.0,-41.9
COc1ccccc1C(=O)N1CCN=C1N1CCN(c2cccc(Cl)c2)CC1,48.1,0.0
COc1ccc(-c2nnc(NC(=O)c3ccc(S(=O)(=O)N(C)C)cc3)o2)cc1,30.0,-1.1
CCN(CC)C(=O)Cn1cc(/C=C2\C(=O)NC(=O)N(c3cccc(C)c3C)C2=O)c2ccccc21,56.0*,-4.9
COc1ccc(C(=O)CSc2nnc(-c3ccco3)n2-c2ccccc2)cc1,5.6,-1.1
Cc1n[nH]c(C)c1Sc1ccccc1N=Cc1c(C)[nH]n(-c2ccccc2)c1=O,88.0*,-4.3
COc1ccc(-c2cc(-c3cc(OC)ccc3O)[nH]n2)cc1,72.0*,-3.2
O=[N+]([O-])c1ccc(NN=C2CCCCCC2c2ccccc2)c([N+](=O)[O-])c1 (stereo unspecified),.,-2.9
CC(C)c1noc(C2(NC(=O)c3cccc(F)c3)CCCCC2)n1,-13.8,-3.1
CC(C(=O)N1CCCCC1)C1CCN(S(=O)(=O)c2ccc(Cl)s2)CC1 (stereo unspecified),-5.9,-1.8
CCOC(=O)C1CCC(CNC(=O)N2CCn3cccc3C2C(C)C)CC1 (stereo unspecified),13.4,-4.0
SMILES,mHTT-CaM PPI inh,Pf apPOL block
NS(=O)(=O)c1ccc(CCNC(=O)Cc2ccccc2[N+](=O)[O-])cc1,7.6,8.0
COCCCN1C(=S)NC2c3cc([N+](=O)[O-])ccc3OC1(C)C2C (stereo unspecified),0.2,-3.8
O=C1NC(c2cccc([N+](=O)[O-])c2)=CCN1c1ccccc1O,.,-1.9
Cc1cccc(NC(=O)C2CCCN(S(=O)(=O)c3ccc(Br)s3)C2)c1C (stereo unspecified),3.0,-3.4
CC(Sc1nnc(-c2cccnc2)o1)C(=O)c1ccccc1 (stereo unspecified),-1.7,-6.7
Cc1cccc2oc(-c3cc(N=Cc4cccc([N+](=O)[O-])c4)ccc3O)nc12,2.0,-1.7
CCCC(=O)N1CCCC1c1nc2cc(-c3ccc(N(C)C)cc3)ccc2o1 (stereo unspecified),86.2*,-8.2
CCOc1ccccc1C1C(C#N)=C(N)Oc2cc(N(C)C)ccc21 (stereo unspecified),61.0*,-5.0
O=C(Nc1cccc(Cl)c1)c1ccc([N+](=O)[O-])cc1Cl,16.2,4.4
CCC(=O)Nc1cccc(-c2noc(C3CCCN(C(=O)COc4cccc(C)c4)C3)n2)c1 (stereo unspecified),79.0*,-1.1
O=C(NCCOc1ccc(-c2ccccn2)nn1)c1cccs1,100.3*,-14.8
CCSc1oc(-c2ccco2)nc1S(=O)(=O)c1ccccc1,0.0,-2.5
O=C(Nc1ccc2c(c1)OCCO2)C1CCN(S(=O)(=O)c2ccc(Cl)cc2)CC1,2.7,-3.3
COCCC(=O)N1CCC2(C1)NCc1ccccc1NC2=NCc1ccccc1 (stereo unspecified),15.2,-6.1
Oc1ccccc1-c1cc(-c2ccccc2)n[nH]1,35.2,-247.5
O=C(Nc1cccc(F)c1)c1ccc(N2CCC(NCc3ccccc3O)C2)nc1 (stereo unspecified),8.7,-2.4
CC(C)C1C(=O)N(Cc2cn(Cc3ccco3)nn2)CCS(=O)(=O)N1Cc1ccc(-c2ccc(F)cc2)cc1 (stereo unspecified),69.4*,-4.7
Oc1cccc2ccc(/C=C/c3ccc4c(c3)OCO4)nc12,37.1,-0.8
COc1ccc(C2CC(=O)Oc3cc(O)ccc32)cc1 (stereo unspecified),-3.5,-1.7
CCCOc1ccc(N2CC(C(=O)O)CC2=O)cc1 (stereo unspecified),-7.3,-1.9
O=C(NCCCn1ccnc1)C(=O)Nc1ccc2c(c1)OCCO2,-3.3,-2.3
COc1ccc(OC)c(NC(=O)c2cc(S(=O)(=O)NCCc3ccccc3)ccc2F)c1,80.0*,0.4
COc1cccc(C(Nc2ccccn2)c2ccc3ccc(C)nc3c2O)c1OC (stereo unspecified),69.0*,-30.3
COc1cc(/C=C2/SC(c3ccccc3)=NC2=O)cc(Br)c1O,96.0*,1.9
COc1ccc(-c2nc(NCc3ccccc3)c3ccccc3n2)cc1OC,14.0,-1.2
SMILES,mHTT-CaM PPI inh,Pf apPOL block
NC(=O)c1c(N)sc2c1CCC2,.,-9.4
COc1cc(O)c(C(CC(=O)N2CCOCC2)c2ccc3c(c2)OCO3)c(OC)c1 (stereo unspecified),1.6,-6.9
CCC1=NN(C(=O)COc2ccc(Cl)c(C)c2)C(O)(C(F)(F)F)C1 (stereo unspecified),94.0*,-16.1
Cn1ccc2c(-c3ccc(F)cc3F)cc3c(c21)C1CCC3O1 (stereo unspecified),12.5,12.0
CCOc1ccc(C(=O)N2CCN=C2N2CCN(c3cccc(Cl)c3)CC2)cc1,100.1*,0.5
COc1ccc(-n2nc3cc(C)c(NC(=O)c4ccccc4OC)cc3n2)cc1,-4.0,3.4
CCc1nc(C2CCCN(C(=O)Cc3c[nH]c4ccccc34)C2)n[nH]1 (stereo unspecified),60.6*,12.1
COc1ccc(C(=O)Oc2cc(C)[nH]c(=O)c2[N+](=O)[O-])cc1OC,85.6*,-2.4
CC1=NN(c2nc(-c3ccccc3O)cs2)C(=O)C1,97.5*,-5.8
CCOc1nc(OCC)nc(N2CCN(c3ccc(OC)cc3)CC2)n1,24.1,-10.3
Cc1[nH]c2ccccc2c1CN1CCc2ccccc2C1,61.5*,-4.8
COc1ccc(-c2c(C)oc3cc(OC(=O)C(C)C)ccc3c2=O)cc1OC,84.2*,-7.0
COc1ccc(-c2nn(-c3ccccc3)cc2C2SCC(=O)N2Cc2ccccc2)cc1 (stereo unspecified),87.0*,-5.1
COc1ccc(C(C(=O)Nc2ccc3c(c2)OCO3)N(C)C(=O)Cc2c[nH]c3ccccc23)cc1 (stereo unspecified),75.0*,-10.7
COc1ccccc1C1CCN(C(=O)CSCc2cccc3ccccc23)CC1,.,-5.6
Cc1ccccc1N=Cc1ccc([N+](=O)[O-])cc1[N+](=O)[O-],32.0,10.6
O=C(Cc1cccs1)Nc1cccc(C(=O)c2ccccc2)c1,-4.2,-9.0
CC(O)C1CCN(Cc2ccccc2C#N)CC1 (stereo unspecified),-2.7,-0.5
